Where “and” joins values, the source holds several entries; their conditions need not be identical. Equal entries are not always repeated. Results filed as inconclusive are left out. Some compounds were tested as several samples or in several runs, with calls that do not always agree. Calls of active or inactive are those of the source. Unless noted, the call rests on the fitted dose curve; in most records, active means well fitted curve in the direction sought with a large enough effect in the repeat runs; inconclusive means weak or mixed curves; inactive means no such curve, though single readings can be large; an effect the other way counts as inactive or inconclusive.

The nature of experiment [1]: qHTS assay to identify small molecule antagonists of the thyroid receptor (TR) signaling pathway (AID 743065). Further: nearly all actives have a fitted effect of over 55% in size. Further: potency means the concentration at half of the fitted maximal effect. The method, boiled down: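 GH3.TRE-Luc rat pituitary cells carrying two TR response elements driving luciferase were plated for 4 h, given compound plus 1 nM T3 (final), and incubated 23.5 h at 37 C. ONE-Glo luminescence measured reporter inhibition; CellTiter-Fluor fluorescence tracked cytotoxicity.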
Background: Quantitative high-throughput screening tests each substance at several concentrations.

Experiment [2] concerns thyroid hormone receptor (rat, GH3 cells). The experiment in a line: qHTS assay to identify small molecule agonists of the thyroid receptor (TR) signaling pathway (AID 743066; calls by dose curve).
Experiment [3] is described as follows: qHTS assay to identify small molecule antagonists of the estrogen receptor alpha (ER-alpha) signaling pathway - cell viability counter screen (AID 743074; calls by dose curve; further: nearly all actives have a fitted effect of over 45% in size).
Experiment [4] in a line: qHTS assay to identify small molecule antagonists of the estrogen receptor alpha (ER-alpha) signaling pathway using the BG1 cell line - cell viability counter screen (AID 743081).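 Further: compound given together with 17beta-estradiol as the ER stimulus; nearly all actives have a fitted effect of over 45% in size.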
Experiment [5] in a line: qHTS assay to identify small molecule that activate the aryl hydrocarbon receptor (AhR) signaling pathway - cell viability counter screen (AID 743086).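 Further: HepG2 liver cells carrying the AhR DRE luciferase reporter; nearly all actives have a fitted effect of over 45% in size.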 The procedure, abridged: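 HepG2-AhR-luc (HG2L7.5c1) cells, 4000/well, were preincubated 5 h at 37C, exposed to compound in qHTS format for 24 hr at 37C, then given CellTiter-Fluor for 30 min; viability was read as fluorescence in the reporter wells.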

Experiment [6] is described as follows: qHTS assay for small molecule activators of the heat shock response signaling pathway - cell viability counter screen (AID 743209). Further: nearly all actives have a fitted effect of over 50% in size. Further: potency means the concentration at half of the fitted maximal effect. The method, boiled down: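 Cytotoxicity counter screen run in parallel with the HSE beta-lactamase reporter, using the same wells. HeLa HSE-bla cells received compound for 5 h at 37 C; ATP-based CellTiter-Glo luminescence was measured after 30 min at room temperature.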

The nature of experiment [7]: qHTS assay to identify small molecule agonists of the peroxisome proliferator-activated receptor delta (PPARd) signaling pathway - cell viability counter screen (AID 743211). Further: nearly all actives have a fitted effect of over 55% in size. The method, boiled down:
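Following 5 h plating at 37 C and 5% CO2, PPARd UAS-bla HEK293H cells took up test compounds for 17 h. Viability was quantified by luminescence 30 min after CellTiter-Glo addition at room temperature.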

In experiment [8] the target is Aryl hydrocarbon receptor (Homo sapiens) (UniProt P35869). The experiment is described as follows: qHTS assay to identify small molecule that activate the aryl hydrocarbon receptor (AhR) signaling pathway (AID 743085). Further: nearly all actives have a fitted effect of over 15% in size. Further: potency means the concentration at half of the fitted maximal effect.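 On activation: HG2L7.5c1 human HepG2 liver cells with stably integrated DRE-driven firefly reporter.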 The procedure, abridged:
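Measured in HG2L7.5c1 cells: CellTiter-Fluor signal (30 min incubation, 37C) for viability, then luciferase luminescence (30 min, room temperature). Compound contact time was 24 h at 37C, following a 5 h pre-incubation.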

The target of experiment [9] is Peroxisome proliferator-activated receptor gamma (Homo sapiens) (UniProt P37231). The experiment is described as follows: qHTS assay to identify small molecule agonists of the peroxisome proliferator-activated receptor gamma (PPARg) signaling pathway (AID 743094; active means well fitted activation curve with a large enough effect in the signal ratio in the repeat runs, not every such curve was filed as active; the % refers to the signal ratio). The method, boiled down:
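Cells from the PPARg UAS-bla HEK293H line are plated and incubated 5 h at 37C. Compounds in DMSO are pinned in and left 17 h at 37C. LiveBLAzer B/G substrate is then added for 1 h at room temperature before fluorescence is measured.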

The target is the same in experiment [10]. The experiment is described as follows: qHTS assay to identify small molecule antagonists of the peroxisome proliferator-activated receptor gamma (PPARg) signaling pathway (AID 743191; calls by dose curve; further: nearly all actives have a fitted effect of over 30% in size). The method, boiled down:
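GeneBLAzer PPARg UAS-bla HEK293H cells carrying a UAS-driven beta-lactamase reporter were plated at 3000 cells/well, preincubated 5 h at 37C, then given compound for 17 h at 37C; LiveBLAzer B/G FRET substrate was read after 1 h at room temperature.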

Experiment [11] can be described thus: qHTS assay for small molecule agonists of the antioxidant response element (ARE) signaling pathway - cell viability counter screen (AID 743203; calls by dose curve; further: nearly all actives have a fitted effect of over 55% in size). The method, boiled down:
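Cytotoxicity was tested in parallel with the ARE reporter screen. ARE-bla HepG2 cells were exposed to compounds for 16 hrs, and viability was taken from CellTiter-Glo luminescence.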

In experiment [12] the target is Aromatase (Homo sapiens) (UniProt P11511). The experiment is described as follows: qHTS assay to identify aromatase inhibitors (AID 743083). Further: nearly all actives have a fitted effect of over 55% in size.
Aromatase (Homo sapiens), sequence (P11511 whole entry, looked up): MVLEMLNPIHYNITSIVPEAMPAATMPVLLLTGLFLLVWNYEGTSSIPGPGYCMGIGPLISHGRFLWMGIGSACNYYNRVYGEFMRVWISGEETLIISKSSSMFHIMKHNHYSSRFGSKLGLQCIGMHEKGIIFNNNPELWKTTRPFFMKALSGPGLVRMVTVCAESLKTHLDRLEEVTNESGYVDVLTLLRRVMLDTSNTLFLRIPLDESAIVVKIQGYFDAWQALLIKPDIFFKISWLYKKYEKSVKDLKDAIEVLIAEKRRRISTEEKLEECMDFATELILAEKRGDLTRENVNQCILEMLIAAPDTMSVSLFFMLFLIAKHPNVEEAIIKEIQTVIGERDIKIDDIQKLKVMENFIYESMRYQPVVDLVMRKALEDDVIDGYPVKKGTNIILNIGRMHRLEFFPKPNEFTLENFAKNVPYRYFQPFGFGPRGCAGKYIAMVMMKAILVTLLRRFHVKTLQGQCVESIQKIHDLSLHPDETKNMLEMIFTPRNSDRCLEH
A short description of experiment [13]: qHTS assay to identify aromatase inhibitors - cell viability counter screen (AID 743084).
Experiment [14] is described as follows: qHTS assay to identify small molecule antagonists of the peroxisome proliferator-activated receptor gamma (PPARg) signaling pathway - cell viability counter screen (AID 743194). Further: nearly all actives have a fitted effect of over 55% in size. The conditions noted are these: Potency: co-treated with 50 nM rosiglitazone. The method, boiled down:
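PPARg-UAS-bla HEK293H cells were plated, rested 5 h at 37 C, then treated with compounds plus rosiglitazone (50 nM final) for 17 h at 37 C; viability was then read by CellTiter-Glo luminescence after 30 min at room temperature.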

Experiment [15] can be described thus: qHTS assay for small molecule activators of the heat shock response signaling pathway (AID 743210; active means well fitted activation curve with a large enough effect in the signal ratio in the repeat runs, with a control signal flat, not every such curve was filed as active; the % refers to the signal ratio;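 further: HeLa cells with beta-lactamase reporter driven by heat shock elements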). The method, boiled down:
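Activation of heat shock element-controlled beta-lactamase expression is measured in HeLa cells by LiveBLAzer FRET fluorescence, with compound exposure lasting 5 h at 37 C and substrate loading 2.5 h at room temperature.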

In experiment [16] the target is Estrogen receptor (Homo sapiens) (UniProt P03372). The experiment is described as follows: qHTS assay to identify small molecule antagonists of the estrogen receptor alpha (ER-alpha) signaling pathway (AID 743069; active means well fitted curve in the direction sought with a large enough effect in the signal ratio in the repeat runs, not every such curve was filed as active; the % refers to the signal ratio; further: potency means the concentration at half of the fitted maximal effect). The method, boiled down: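 Screening used a UAS-driven beta-lactamase reporter integrated into HEK293 cells expressing ER-alpha, stimulated with 17beta-estradiol alongside test compounds over 18 hr at 37C; signal came from LiveBLAzer B/G FRET fluorescence.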
Estrogen receptor (Homo sapiens), sequence (P03372 whole entry, looked up): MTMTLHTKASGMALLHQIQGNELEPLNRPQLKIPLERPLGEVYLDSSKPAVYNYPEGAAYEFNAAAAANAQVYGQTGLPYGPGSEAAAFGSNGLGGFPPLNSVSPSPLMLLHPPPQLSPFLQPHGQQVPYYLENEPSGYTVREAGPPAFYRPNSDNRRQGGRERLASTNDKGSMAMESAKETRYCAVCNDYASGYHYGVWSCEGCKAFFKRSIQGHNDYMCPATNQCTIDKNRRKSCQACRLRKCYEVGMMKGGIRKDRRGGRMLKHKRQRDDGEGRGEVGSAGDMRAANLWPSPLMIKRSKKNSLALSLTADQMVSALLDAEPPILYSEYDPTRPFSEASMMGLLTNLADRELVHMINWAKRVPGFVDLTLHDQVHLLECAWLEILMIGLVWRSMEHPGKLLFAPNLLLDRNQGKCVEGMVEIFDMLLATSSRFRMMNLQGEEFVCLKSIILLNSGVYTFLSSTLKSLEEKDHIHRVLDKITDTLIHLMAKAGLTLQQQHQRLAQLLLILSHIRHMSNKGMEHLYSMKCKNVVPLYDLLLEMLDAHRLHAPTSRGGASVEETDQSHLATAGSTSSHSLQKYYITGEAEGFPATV

Experiment [17] shares this target. The experiment in a line: qHTS assay to identify small molecule agonists of the estrogen receptor alpha (ER-alpha) signaling pathway (AID 743075; calls by dose curve).
For experiment [18] the target is unchanged. The experiment is described as follows: qHTS assay to identify small molecule agonists of the estrogen receptor alpha (ER-alpha) signaling pathway using the BG1 cell line (AID 743079). Further: nearly all actives have a fitted effect of over 20% in size. The note with it: BG1Luc4E2 cells, ERE-luciferase agonist, 22 h; at 70.3 µM (top of the series).
A short description of experiment [19]: qHTS assay to identify small molecule antagonists of the estrogen receptor alpha (ER-alpha) signaling pathway using the BG1 cell line (AID 743080; calls by dose curve;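 further: BG1 cells stimulated with 17beta-estradiol alongside compound; nearly all actives have a fitted effect of over 25% in size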). The method, boiled down: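 BG1Luc4E2, endogenous ER-alpha, 4xERE-luc; 5 d charcoal-stripped FBS, phenol red free; 24 h plating; cpd + 17beta-estradiol 21.5 h, 37 C/5% CO2; CellTiter-Fluor viability 30 min, then ONE-Glo luciferase 30 min RT.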

Experiment [20] is described as follows: qHTS assay for small molecule agonists of the antioxidant response element (ARE) signaling pathway (AID 743202; active means well fitted activation curve with a large enough effect in the signal ratio in the repeat runs, not every such curve was filed as active; the % refers to the signal ratio). The procedure, abridged: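 Steps: seed ARE-bla HepG2 cells (2,000/well); incubate 5 h at 37 C; add compounds by pin tool; incubate 16 h at 37 C; add FRET substrate; read fluorescence after 2 h at RT.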
On the % scale 0 is the no-effect control and ±100 the full control effect.

Peroxisome proliferator-activated receptor gamma (Homo sapiens), sequence (P37231 whole entry, looked up): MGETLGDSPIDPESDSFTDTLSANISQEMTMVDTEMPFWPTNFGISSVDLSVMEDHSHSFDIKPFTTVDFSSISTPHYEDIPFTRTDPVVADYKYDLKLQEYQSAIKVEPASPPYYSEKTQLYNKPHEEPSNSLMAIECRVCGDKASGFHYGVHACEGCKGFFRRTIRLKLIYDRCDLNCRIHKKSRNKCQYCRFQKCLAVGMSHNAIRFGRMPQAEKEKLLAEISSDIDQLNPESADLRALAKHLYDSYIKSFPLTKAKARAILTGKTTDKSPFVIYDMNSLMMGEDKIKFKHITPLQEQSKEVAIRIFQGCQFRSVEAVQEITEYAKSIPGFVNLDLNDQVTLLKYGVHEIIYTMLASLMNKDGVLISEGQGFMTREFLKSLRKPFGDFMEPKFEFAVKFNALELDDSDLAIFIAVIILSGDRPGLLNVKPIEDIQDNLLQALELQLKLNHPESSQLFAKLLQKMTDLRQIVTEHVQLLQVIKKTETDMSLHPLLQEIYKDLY
Aryl hydrocarbon receptor (Homo sapiens), sequence (P35869 whole entry, looked up): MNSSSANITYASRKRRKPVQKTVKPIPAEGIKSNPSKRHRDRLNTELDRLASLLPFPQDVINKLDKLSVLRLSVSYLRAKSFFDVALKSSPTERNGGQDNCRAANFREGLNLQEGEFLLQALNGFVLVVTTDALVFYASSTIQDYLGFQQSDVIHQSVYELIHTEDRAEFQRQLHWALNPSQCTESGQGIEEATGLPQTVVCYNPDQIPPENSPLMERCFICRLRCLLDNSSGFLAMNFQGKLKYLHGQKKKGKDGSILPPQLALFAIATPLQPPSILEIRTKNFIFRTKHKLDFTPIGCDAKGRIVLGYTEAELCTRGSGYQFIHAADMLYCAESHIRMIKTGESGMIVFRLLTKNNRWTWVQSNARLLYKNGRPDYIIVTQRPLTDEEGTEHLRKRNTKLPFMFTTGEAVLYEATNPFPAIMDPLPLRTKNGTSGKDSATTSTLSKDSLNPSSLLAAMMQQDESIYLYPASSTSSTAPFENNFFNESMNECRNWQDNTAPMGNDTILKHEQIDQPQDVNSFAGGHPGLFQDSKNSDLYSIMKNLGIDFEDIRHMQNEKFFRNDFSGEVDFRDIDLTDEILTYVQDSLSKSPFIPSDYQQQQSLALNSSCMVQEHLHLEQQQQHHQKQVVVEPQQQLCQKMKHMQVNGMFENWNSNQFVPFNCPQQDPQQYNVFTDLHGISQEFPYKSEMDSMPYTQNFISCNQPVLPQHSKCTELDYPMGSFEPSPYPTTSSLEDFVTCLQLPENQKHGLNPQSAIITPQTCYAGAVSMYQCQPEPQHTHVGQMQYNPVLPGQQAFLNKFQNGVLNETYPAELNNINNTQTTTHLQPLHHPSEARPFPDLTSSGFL

On to `CCCCC(=O)Cl`, for which the Potency result in experiment [1], in experiment [2], in experiment [4], in experiment [6] and in experiment [7] was “inactive” in each case. For the same compound, the call in experiment [3] and in experiment [5] was inactive.
Regarding `CCOP(=S)(Oc1cnc(C(C)(C)C)nc1)OC(C)C` (stereo unspecified), the Potency was 61.1 µM (active) in experiment [1] and 54.5 µM (active) in experiment [8]. Further, the Potency result in experiment [2], in experiment [4], in experiment [10], in [11] and in experiment [6] was “inactive” throughout. Further, the call in experiment [3], in [5] and in experiment [9] was inactive.
For the compound `CN1CCC(O)(c2ccc(F)cc2)C(C(=O)c2ccc(F)cc2)C1` (stereo unspecified), the Potency in experiment [1] is 26.6 µM (active). The Potency result in experiment [2], in experiment [4], in experiment [12], in experiment [13], in [10] and in experiment [14] was “inactive” throughout. In addition, the Potency entry in experiment [11] and in experiment [7] was “inactive” in each case. Also, the compound was called inactive in [3], in [5] and in [9].
Regarding `CNC(=O)N(C)c1nc2ccccc2s1`, the Potency entry in [1], in experiment [2], in experiment [4], in experiment [12], in experiment [13] and in [10] was “inactive” throughout. Further, the Potency entry in experiment [14], in [11], in experiment [6] and in experiment [7] was “inactive” each time. Further, the Potency in experiment [8] was 27.3 µM (active). Further, the outcome in experiment [5], in experiment [9] and in experiment [15] was inactive.
For the compound `O=C1CN=C(c2ccccc2)c2cc([N+](=O)[O-])ccc2N1`, the Potency result in [2], in [16], in experiment [17], in experiment [19], in experiment [4] and in [12] was “inactive” throughout. Also, the Potency result in [13], in experiment [8], in [10], in [14], in experiment [20] and in experiment [11] was “inactive” throughout. For the same compound, the Potency result in [7] was “inactive”. Further, the compound was called inactive in experiment [3], in experiment [5], in [9] and in experiment [15]. Moreover, in experiment [18], the activation is -1.51% (inactive).
Consider `CCNc1nc(NC(C)C)nc(OC)n1`, for which the Potency result in experiment [1], in [2], in experiment [4], in experiment [12], in [20] and in [7] was “inactive” throughout. The result in [3], in experiment [5], in [9] and in [15] was inactive.
On to `CNCC(=O)c1ccc(O)c(O)c1`, for which the Potency entry in experiment [1], in experiment [2], in experiment [17], in [19], in experiment [12] and in [13] was “inactive” each time. Further, the Potency entry in [8], in experiment [10], in [14], in experiment [11] and in experiment [7] was “inactive” each time. For the same compound, the activation in [18] is -0.0937% (inactive). Also, the result in [5] and in experiment [9] was inactive.
For `CC1CCC(=O)O1` (stereo unspecified), the Potency entry in experiment [1], in [2], in experiment [4], in experiment [11] and in experiment [7] was “inactive” throughout. For the same compound, the compound was classed as inactive in experiment [3], in experiment [5] and in experiment [15].
Turning to `CCN(CC)CCOC(=O)C(C)(c1ccccc1)c1ccccc1`, the Potency in experiment [1] is 26.6 µM (active). Besides, the Potency result in experiment [2], in [12], in experiment [13], in experiment [10], in [14] and in experiment [20] was “inactive” in each case. The Potency result in [6] and in [7] was “inactive” in each case. For the same compound, the call in experiment [3], in [9] and in experiment [15] was inactive.
Consider `CC(C)(C)NCC(O)c1cc(Cl)c(N)c(Cl)c1` (stereo unspecified), for which the Potency result in [1], in experiment [2], in [12], in experiment [8], in experiment [10] and in experiment [14] was “inactive” each time. For the same compound, the Potency result in experiment [20], in [11], in experiment [6] and in experiment [7] was “inactive” in each case. Besides, the compound was called inactive in experiment [3], in [5], in experiment [9] and in [15].
Regarding `CCOC(=O)/C=C(C)/C=C/C[C@@H](C)CCCC(C)C`, the Potency entry in experiment [1], in [17], in [19], in [4], in experiment [12] and in experiment [13] was “inactive” each time. Moreover, the Potency entry in experiment [16] is “inactive and 24.5 µM [inhibitor] (active)”; in [6], 38.9 µM (active). The result in experiment [3], in [5] and in [9] was inactive. Besides, in experiment [18], the activation is 19.2% (inactive) and -9.9% (inactive).

(Values after PubChem BioAssay (Tox21).)
